Among all 220,000 compounds or so, about 300 (0.14%) were called active. What follows is part of a selection rich in actives, with near analogues and random picks from the rest. A number with no mark means an inactive call.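 The calls were made as follows: active = inhibition of at least 40%; inactive = inhibition below 40%.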
The compounds below were run against Coagulation factor XI (Homo sapiens) (UniProt P03951) (assay: human FXIa protease inhibitors, primary screen, biochemical, 1536-well (AID 798;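 also: fluorescence of freed AMC excited at 355 nm; 0% = enzyme without compound and 100% = no enzyme blank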)). Conditions: purified FXIa, Boc-Glu-Ala-Arg-AMC fluorogenic substrate; at 5 µM; hits give high values.
Sequence of Coagulation factor XI (Homo sapiens) (P03951 19-387 limits assumed): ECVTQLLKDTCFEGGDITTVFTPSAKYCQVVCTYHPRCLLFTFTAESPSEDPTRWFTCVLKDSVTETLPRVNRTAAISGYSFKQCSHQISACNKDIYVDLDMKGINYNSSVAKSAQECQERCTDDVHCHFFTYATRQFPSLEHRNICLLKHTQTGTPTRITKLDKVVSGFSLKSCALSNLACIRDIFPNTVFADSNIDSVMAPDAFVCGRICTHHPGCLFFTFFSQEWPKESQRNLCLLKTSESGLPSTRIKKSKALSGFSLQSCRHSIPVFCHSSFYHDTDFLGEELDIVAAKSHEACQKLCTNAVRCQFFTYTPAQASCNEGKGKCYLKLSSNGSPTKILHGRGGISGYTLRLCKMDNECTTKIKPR
Sequence of Coagulation factor XI (Homo sapiens) (P03951 388-625 limits assumed): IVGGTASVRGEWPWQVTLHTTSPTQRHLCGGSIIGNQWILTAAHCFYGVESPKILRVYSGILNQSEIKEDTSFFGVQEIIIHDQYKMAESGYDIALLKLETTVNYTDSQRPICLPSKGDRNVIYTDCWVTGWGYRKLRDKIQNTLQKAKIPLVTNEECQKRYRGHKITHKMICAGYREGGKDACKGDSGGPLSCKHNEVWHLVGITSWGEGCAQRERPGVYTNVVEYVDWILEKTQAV
In the case of `Cc1cccc(N(C(=O)Cc2cccs2)C(C(=O)NCc2ccco2)c2ccncc2)c1` (stereo unspecified), the inhibition is reported as -1.59%.
With `COC(=O)c1sccc1-n1cccc1C(=O)C(=O)N1CCCCC1` the inhibition was 0.21%.
For `O=c1nc(N/N=C/c2ccco2)cn[nH]1`, the inhibition was -0.64%.
For `COc1ccccc1-c1nnc(NC(=O)c2ccc3ncsc3c2)o1`, the inhibition was 10.2%.
`COC(=O)c1ccc(/C=N\n2c(C)nnc2C)cc1` was tested, and the inhibition was -10.4%.
`C/C(=N/NC(=O)CC(=O)N/N=C(\C)c1ccc([N+](=O)[O-])cc1)c1ccc([N+](=O)[O-])cc1` gave an inhibition of 0.21%.
For `Cc1cc(C(=O)OCC(=O)Nc2nnc(C(C)C)s2)c2ccccc2n1`, the inhibition was -3.05%.
With `COc1ccc(/C=N/n2c(C)cc(C)cc2=O)cc1` the inhibition was 44.1% (active).
In the case of `CC(C)(C)CC(C)(C)NCC(O)COCCOc1ccc(Br)cc1` (stereo unspecified), the inhibition is reported as 1.54%.
Work on `Cc1ccc(OC(=O)CCC(=O)Nc2ccc(Br)cc2)cc1` yielded an inhibition of -1.21%.
`O=S(=O)(Nc1ccc2cn[nH]c2c1)c1ccccc1` was tested, and the inhibition was -7.54%.
Compound `Oc1ccc2ccccc2c1N=Nc1nccs1` has an inhibition of 1.08%.
Compound `COCCNC(=S)N1CCC(NC(=O)C23CC4CC(CC(C4)C2)C3)CC1` has an inhibition of -6.69%.
`Cc1nnc(NCCO)c2ccccc12` was tested, and the inhibition was 6.13%.
`Cc1ccc(NC(=O)C2CCCN(S(=O)(=O)c3c(C)noc3C)C2)c(C)c1` (stereo unspecified) was tested, and the inhibition was -3.38%.
With `Cc1cccc2cc(CN(C(=O)c3cccs3)c3ccccc3)c(=O)[nH]c12` the inhibition was -1.12%.
For `Cc1ccc(NCc2n[nH]c(=S)n2-c2ccccc2)cc1Cl`, the inhibition was 0.9%.
Compound `Cc1ccc(C(=O)COC(=O)c2cccc(N3C(=O)c4c(C)nc5ccccc5c4C3=O)c2)cc1C` has an inhibition of 8.56%.
`CC(C)c1nc(SCC(=O)NC(=O)NC(C)(C)C)n[nH]1` was tested, and the inhibition was 1.78%.
With `O=C(NCc1ccc(F)cc1)C1CCC(CNc2c(N3CCOCC3)c(=O)c2=O)CC1` (stereo unspecified) the inhibition was 1.9%.
For `Cc1noc(C)c1COC(=O)COc1ccc(-c2ccccc2)cc1`, the inhibition was 9.94%.
For `O=C(COC(=O)C12CC3CC(CC(O)(C3)C1)C2)NC12CC3CC(CC(C3)C1)C2`, the inhibition was -0.93%.
In the case of `Cc1cccc(NC(=O)c2cc(N3C(=O)CCC3=O)ccc2Cl)n1`, the inhibition is reported as 45.3% (active).
`Cc1ccc(Cl)c(OCC(=O)NN2CCN(C)CC2)c1` gave an inhibition of -0.31%.
With `CCSC1=NCCN1C(=O)c1ccc(S(=O)(=O)N(CC)CC)cc1` the inhibition was -2.2%.
Work on `COc1ccccc1-n1c(C)nc2cc(C(=O)NCc3ccc4c(c3)OCO4)ccc21` yielded an inhibition of 1.71%.
Compound `O=C1c2ccccc2C(=O)N1CCC(O)C[N+](=O)[O-]` (stereo unspecified) has an inhibition of 1.96%.
`Cc1ccccc1C(=O)Nc1ccc(N2CCCCCC2)cc1` was tested, and the inhibition was -3.76%.
With `CC(C)Cc1nnc(NC(=O)CCC(=O)Nc2ccc3cn[nH]c3c2)s1` the inhibition was 5.73%.
For `Cc1cnc(NC(=O)Cn2cnc3c2c(=O)n(C)c(=O)n3C)s1`, the inhibition was -1.78%.
`COc1cc2[nH]c(=O)n(Cc3ccc(C(=O)NC4CCN(Cc5ccccc5)CC4)cc3)c(=O)c2cc1OC` was tested, and the inhibition was -5.4%.
With `CC(C)(C)NC(=O)CSC(=Nc1ccccc1F)NC#N` the inhibition was 7.8%.
`CCOc1ccc(/C=C2\SC(=S)N(NC(=O)c3ccncc3)C2=O)cc1OC` showed an inhibition of 6.9%.
For `COC(=O)c1ccc(S(=O)(=O)NCc2ccccc2)n1C`, the inhibition was 13.2%.
For `O=C(CCl)Nc1ccc(Sc2ccc(NC(=O)CCl)cc2)cc1`, the inhibition was -1.76%.
For `CCOC(=O)c1ccc(NC(=O)Cn2cnc3cc(C)c(C)cc32)cc1`, the inhibition was -1.09%.
Work on `O=C(C1CCN(C2CCN(Cc3cccc4c3OCO4)CC2)CC1)N1CCOCC1` yielded an inhibition of -4.01%.
`CC(=O)NCC(=O)N1CCCC(C(=O)c2ccc3c4c(cccc24)CC3)C1` (stereo unspecified) gave an inhibition of -4.06%.
In the case of `COc1cc(/C=C2/C(=O)ON=C2C)ccc1OCc1cccc(F)c1`, the inhibition is reported as -3.35%.
With `Cc1cnc(NC(=O)c2ccccn2)s1` the inhibition was -1.62%.
`Cc1ccc(S(=O)(=O)N2CCN(CC(=O)N/N=C/c3cc([N+](=O)[O-])ccc3Cl)CC2)cc1` showed an inhibition of 3.33%.
In the case of `CNc1ccc([N+](=O)[O-])cc1C(=O)O`, the inhibition is reported as -2.33%.
`COc1ccc(OC)c(Cc2nnc(CCC(=O)NC3CCCC3)o2)c1` showed an inhibition of 4.91%.
In the case of `CCOc1cc(CO)ccc1OCC(=O)N1CCCCC1`, the inhibition is reported as 40.9% (active).
For `CCOc1ccc(Oc2nc(C)cc(OC)n2)nn1`, the inhibition was 4.79%.
`CCOC(=O)CNc1nc(Cl)nc(Nc2ccccc2)n1` gave an inhibition of -1.06%.
In the case of `COc1ccc(C(=O)N/N=c2\oc3ccccc3cc2C(N)=O)cc1`, the inhibition is reported as 8.97%.
For `O=C(NCC(=O)N(CC1CCCO1)C(C(=O)NC1CCCCC1)c1ccccc1)c1ccco1` (stereo unspecified), the inhibition was -1.28%.
For `O=C(CNCCC1=CCCCC1)Nc1ccccc1N1CCCCCC1`, the inhibition was -2.46%.
`O=c1[nH]c(SCc2cccc(F)c2)nc2ccccc12` gave an inhibition of -1.03%.
Compound `Cc1ccc(Sc2ccncc2S(N)(=O)=O)cc1` has an inhibition of 5.95%.
For `COc1ccc(OCc2n[nH]c(=S)n2N)cc1`, the inhibition was -0.79%.
With `N#C/C(=C/c1cccc([N+](=O)[O-])c1)c1nnc2n1CCCCC2` the inhibition was 0.95%.
`CC(C)C(O)C1CCN(Cc2nc(Cc3ccccc3Cl)no2)CC1` (stereo unspecified) was tested, and the inhibition was -1.58%.
Work on `CN(C)CC(C)(C)CNC(=O)c1cc(Br)cc(Br)c1O` yielded an inhibition of -3.11%.
`COCCN(C(=S)Nc1cccc(Cl)c1C)C(C)c1ccco1` (stereo unspecified) gave an inhibition of -2.82%.
For `Cc1ccc(C(=O)Nc2ccc(C)c(S(=O)(=O)N(C)C)c2)s1`, the inhibition was 6.45%.
For `CCOCCn1c(-c2ccccc2)nc2ccccc21`, the inhibition was 0.72%.
Work on `CCC(C)(C)NC(=O)CN(Cc1cccs1)C(=O)CNS(=O)(=O)c1ccc(F)cc1` yielded an inhibition of -7.45%.
Compound `CCC1SC(CC)C(=O)N(CC(=O)NC2CCCCC2)C1=O` (stereo unspecified) has an inhibition of 26%.
Compound `O=C(Nc1cccc(O)c1)c1ccc(C(=O)c2ccccc2)o1` has an inhibition of 4.5%.
`Cc1cc(-c2csc(N)n2)c(C)n1-c1ccccc1` gave an inhibition of 2.06%.
`COc1ccc(/C=C/C(=O)c2ccc(OC)cc2O)cc1` showed an inhibition of 2.98%.
For `Cc1cccc(Oc2c([N+](=O)[O-])c(=O)n(C)c3ccccc23)c1`, the inhibition was -4.16%.
With `NC(=O)C1=C[C@@H](c2csc3ccccc23)C[C@@H](OCc2ccc(CO)cc2)O1` the inhibition was -0.4%.
Work on `O=C(COc1ccccc1[N+](=O)[O-])N/N=C/c1ccc[nH]1` yielded an inhibition of 2.13%.
`Cc1c(Br)ccc(NC(=O)COc2ccccc2C(N)=O)c1C` showed an inhibition of 3.29%.
`CCOc1cc2c(Cl)ncnc2c(OCC)c1OCC` was tested, and the inhibition was -5.65%.
In the case of `Cc1cc(C(=O)CSc2nc(N)cc(=O)[nH]2)c(C)n1Cc1ccco1`, the inhibition is reported as -4.8%.
In the case of `COc1cccc(-n2nc(C(=O)N3CCN(Cc4ccccc4)CC3)c3ccccc3c2=O)c1`, the inhibition is reported as -0.09%.
`CC(C)C(NC(=O)C1CCC(C(C)(C)C)CC1)C(=O)NCCCN1CCCCC1` (stereo unspecified) was tested, and the inhibition was -3.84%.
Compound `Cc1ccc(NC(=O)NC(=O)CSc2nnc(-c3ccc(OC(F)F)cc3)n2N)c(C)c1` has an inhibition of 3.67%.
Work on `Cc1ccc(C(=O)NNC(=O)OC(C)(C)C)c(Cl)c1` yielded an inhibition of 8.12%.
`CCc1nc(C)cn1S(=O)(=O)c1cc([N+](=O)[O-])ccc1Cl` gave an inhibition of -5.64%.
Work on `COc1ccc(C(=O)NNC(=O)c2cc(C)[nH]n2)cc1` yielded an inhibition of 1.62%.
For `CCOC(=O)CSC1=N/C(=C/c2ccc(-n3cncn3)cc2)C(=O)N1C(C)=O`, the inhibition was 3.79%.
With `Cc1ccc(C2CCN(C(=S)Nc3cccc(Cl)c3)C2)cc1` (stereo unspecified) the inhibition was -2.9%.
With `COC(=O)CCCC1=CC2=CC(=O)C(C)(OC(=O)c3cccs3)C(=O)C2=CN1CC1CC1` (stereo unspecified) the inhibition was 0.2%.
With `O=C(Nc1ccc(Cl)cc1)Nc1ccc(C(=O)N2CCOCC2)cc1` the inhibition was 4.9%.
`O=C(Cc1ccccc1)Nc1c(C(=O)N2CCCCCC2)cnn1-c1ccccc1` showed an inhibition of -2.02%.
`CCOC(=O)CN(C)S(=O)(=O)c1ccc(-c2cc(C(=O)OC)sc2C(F)(F)F)cc1` showed an inhibition of 32.6%.
For `CCc1cccc(CC)c1NC(=S)Nc1ccc2cn[nH]c2c1`, the inhibition was 0.17%.
With `OC(c1nc2ccccc2[nH]1)C(O)C(O)C(O)c1nc2ccccc2[nH]1` (stereo unspecified) the inhibition was 1.7%.
With `CC12CN3CCN(CC(C3)/C1=N\NC(=O)c1ccccc1N)C2` the inhibition was -0.67%.
For `Cc1cccc2c1-c1sc(C(=O)NCCCN3CCc4ccccc4C3)cc1CO2`, the inhibition was -4.99%.
`CC1=NN(/C(=N\c2nnc(C)s2)Nc2ccccc2)[C@H](c2ccc(C)cc2)S1` showed an inhibition of 0.56%.
`CN1CCN(C(=O)CCc2ncc(C(F)(F)F)cc2Cl)CC1` gave an inhibition of 7.14%.
For `CC(C)n1c(O)c(N=Nc2ccccn2)c2ccccc21`, the inhibition was 0.21%.
`CCOC(=O)C1CCN(C(=O)Nc2cccc(OC)c2)CC1` was tested, and the inhibition was -1.56%.
`CC(=O)NC1(c2ccc(F)cc2)CCN(C(=O)c2c(F)cccc2F)CC1` showed an inhibition of -6.45%.
For `O=C(Cc1ccc(F)cc1)N1CCN=C1SCc1cccc([N+](=O)[O-])c1`, the inhibition was -3.4%.

Source: PubChem BioAssay AID798 (PCMD, 2007)
